From PubChem BioAssay AID1345085 (National Center for Advancing Translational Sciences (NCATS), 2018) come the findings set out here.

Records with an inconclusive call do not appear. Where a call stands in place of a potency, no number is given. Calls of active or inactive are those of the source. Calls follow the shape of the dose curve; as a rule, active = well fitted cell-killing curve with a large enough effect; inconclusive = small, poorly fitted or top-dose-only effect, or effect the other way; inactive = no such curve, though single readings can be large or run the other way.
Potency is read from the fitted curve at half-maximal effect.

This test has as its system Jar. The test can be described thus: Confirmatory qHTS for gynecologic anti-cancer compounds from libraries of approved drugs and bioactive compounds. Also: nearly all actives have a fitted effect of over 55% in size. The note with it: gynecologic cancer cell panel viability, ATPlite luminescence, 48 h; series mostly up to 57.6 µM. In outline:
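1,000 cells/well; 16 h pre-incubation 37 C, 5% CO2; pin-transferred cpd in DMSO, 11 conc (1:3), 57.5 uM–0.977 nM; 48 h; ATPlite, 15 min RT; luminescence → IC50.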
Background: In qHTS, concentration-response curves come from the screen itself.
On to `C[C@H]1CCC/C=C/C2C[C@H](O)C[C@H]2[C@H](O)/C=C/C(=O)O1` (some centres not stated), for which the Potency was 432 nM (active). For the compound `Cc1sc2c(c1C)C(c1ccc(Cl)cc1)=NC(CC(=O)OC(C)(C)C)c1nnc(C)n1-2` (configuration not stated), the Potency is 5440 nM (active). With `CCNC(=O)C[C@@H]1N=C(c2ccc(Cl)cc2)c2cc(OC)ccc2-n2c(C)nnc21`, the Potency result was “inactive”. Consider `O=C(O)Cc1ccccc1`, for which the Potency result is “inactive”. The entry for `CCC(=O)O[C@H]1CC[C@H]2[C@@H]3CCC4=CC(=O)CC[C@]4(C)[C@H]3CC[C@]12C` is “inactive”; for `C=C(C)[C@H]1Cc2c(ccc3c2O[C@@H]2COc4cc(OC)c(OC)cc4[C@@H]2C3=O)O1` it is 34.3 nM (active). On to `C[C@]12CC[C@H]3[C@@H](CCC4=CC(=O)CC[C@@H]43)[C@@H]1CC[C@@H]2OC(=O)CCc1ccccc1`, for which the Potency entry is “inactive”.
